Measurements taken from PubChem BioAssay AID540356 (Broad Institute, 2011).
In all, about 2,500 compounds went through this assay and about 360 (14%) were called active.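 Rule for the calls: active = signal-lowering compounds whose fitted half-maximal concentration AC50 is no higher than ten times their top tested concentration; inconclusive = flat curve with 30 to 70% inhibition, or poor fit; inactive = flat within 30%, signal increase, or AC50 above limit.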 The list is a sample of the results.

assay: HRP/luminol detection interference without ALR, dose response, artefact control for ALR inhibitor project, biochemical, luminescence, no ALR or DTT, cherry-pick (AID 540356); conditions: HRP/H2O2 luminol luminescence counterscreen; series mostly up to 10 µM

Compound | AC50
CC(c1ccc(F)cc1)n1c(-c2cccs2)n[nH]c1=S (stereo not given) | inactive
CCCCN(C)S(=O)(=O)c1ccc(C(=O)Nc2nnc(-c3ccco3)o2)cc1 | inactive
COc1ccccc1N1CCN(S(=O)(=O)c2cccc(F)c2)CC1 | inactive
Oc1c(Cl)cc(Cl)cc1CNc1ccc(Br)cn1 | inactive
Cc1cc(C)cc(N2C(=O)CSC2c2ccccn2)c1 (stereo not given) | inactive
COc1ccc(CC(=O)N2CCN=C2SCc2cccc([N+](=O)[O-])c2)cc1 | inactive
O=C(O)c1ccc(CSc2nc3ccc(NC(=O)c4ccccc4C(=O)O)cc3s2)cc1 | inactive
COc1cc(/C=C2\CCCc3c2nc2ccccc2c3C(=O)O)cc(Br)c1O | inactive
CCN(CCCNC(=O)CN(C)S(=O)(=O)c1cccc2nsnc12)c1cccc(C)c1 | inactive
COc1cccc(-c2noc(Cn3nc(C)c([N+](=O)[O-])c3C)n2)c1 | inactive
COc1c(F)c(F)c(C(=O)O)c(Nc2ccc(C)cc2C)c1F | inactive
Cc1cc(-c2n[nH]c(=S)n2/N=C/c2ccc(Cl)c([N+](=O)[O-])c2)n[nH]1 | inactive
O=c1ccsn1Cc1ccccc1 | inactive
CN(C)c1ccc(C(=O)Nc2nc3c(s2)CCCC3)cc1 | inactive
O=C(N/N=C/c1cccc(O)c1)N/N=C/c1cccc(O)c1 | inactive
S=c1[nH]nc(-c2ccncc2)n1/N=C/C=C/c1ccccc1 | inactive
COc1cc(/C=N/NC(=O)CNC(=O)c2ccncc2)ccc1O | inactive
Oc1cc(O)cc(/C=C/c2ccc(O)c(O)c2)c1 | 5.21 µM (active)

Compound | AC50
CN(C)c1ccc(CNS(=O)(=O)c2ccc3c(c2)NC(=O)CS3)cc1 | inactive
NNC(=O)c1ccc(O)cc1O | inactive
COc1cc(C(=O)n2nc(C)cc2C)ccc1O | inactive
CCN(CC)c1ccc(NC(=O)c2nc3nc(C)cc(C(F)F)n3n2)cc1 | 10.3 µM (active)
COc1ccc(C2SCC(=O)N2c2ccc(F)cc2)cc1 (stereo not given) | inactive
C/C(=N\NC(=O)c1cccc(N/N=C(\C)c2ccncc2)c1)c1ccncc1 | inactive
CC(=O)N1CCN(c2ccc(NCc3cccc4ccccc34)cc2)CC1 | inactive
COc1ccc(OC)c(C2C(C#N)=C(N)Oc3cc(N)ccc32)c1 (stereo not given) | inactive
O=C(CN1CCN(c2ccc(O)cc2)CC1)Nc1ccc(S(=O)(=O)N2CCCC2)cc1 | inactive
Cc1csc(/C(=N/OC(=O)c2ccco2)C(N)=O)n1 | inactive
CC(=O)Nc1nc(C)c(-c2csc(Nc3ccc(O)cc3)n2)s1 | inactive
C=CCn1c(C(C)NC(=O)c2cccc(C)c2)n[nH]c1=S (stereo not given) | inactive
Cc1[nH]c2ccccc2c1/C=N/NC(=O)Cc1cccs1 | inactive
COc1cc(/C=N/NC(=O)Cn2cnc3c2c(=O)n(C)c(=O)n3C)ccc1O | inactive
Cc1nc(C(F)(F)F)c(C(=O)O)cc1-c1nc(-c2ccccc2)cs1 | inactive
C/C(=N\Nc1nc2ccccc2[nH]1)c1cccs1 | inactive
Cc1ccc(CN2CCSc3ccc(C(=O)NCCCN4CCN(C)CC4)cc32)cc1 | inactive
